Largest response in the series, negative = inhibition and Potency data for 59 compounds are collected here from PubChem BioAssay AID1490 (National Center for Advancing Translational Sciences (NCATS), 2009).

Among all 310,000 compounds or so, about 11,000 (3.5%) were called active. Another 4% or so got no clear call; they are omitted. The sample holds actives, similar compounds and a random draw of the others, so the mix is not that of the screen. The call rests on the fitted dose curve; in most records, active means well fitted inhibition curve with a large enough effect; inconclusive means small, poorly fitted or top-dose-only effect, or another doubt; inactive means no such curve, though single readings can be large or run the other way.
Potency means the concentration at half of the fitted maximal effect.

This assay deals with 4'-phosphopantetheinyl transferase ffp (Bacillus subtilis) (UniProt Q9F4F7). As to the kind of experiment: qHTS Assay for Inhibitors of Bacillus subtilis Sfp phosphopantetheinyl transferase (PPTase).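 Further: the enzyme is Sfp with the accession as filed and its product quenches rhodamine fluorescence.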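 On Largest response in the series, negative = inhibition: 0% = enzyme reaction without inhibitor and -100% = no enzyme wells.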 The note with it: Biochemical Sfp PPTase activity. The text has this:
Assay Submitter: Michael Burkart, University of California, San Diego
Screening Center PI: Austin, C.P.
Screening Center: NIH Chemical Genomics Center [NCGC]
The covalent attachment of a phosphopantetheinyl (4'-PP) arm to a variety of synthases and other proteins is a key posttranslational protein modification. The 4'-PP is installed on the proteins post-translationally from coenzyme A (CoA) on a conserved serine residue by action of phosphopantetheinyl transferase (PPTase) enzymes. Phosphopantetheinylation is essential for synthase activity, and removal of the PPTase gene precludes natural product synthesis in microorganisms, or in the case of fatty acid biosynthesis, renders the organism unviable. PPTase enzymes belong to a distinct structural superfamily. Within bacteria, these enzymes are grouped into two classes based upon primary structure, the AcpS-Type and Sfp-Type PPTases.
Sfp-type PPTases, corresponding to an activator of surfactin production in Bacillus subtilis, are responsible for modifying type I polyketide and nonribosomal peptide synthases of prokaryotes. Sfp-type PPTases are responsible for the activation of a variety of pathogen-associated virulence factors. Among these compounds are toxins such as mycolactone from Mycobacterium ulcerans, siderophores such as vibriobactin from Vibrio cholerae or mycobactin from Mycobacterium tuberculosis, as well as the mycolic acids which form the waxy cell wall of Mycobacteria. The biosyntheses of these natural products are considered attractive targets for drug design.
In search of small molecule Sfp-PPTase inhibitors, a fluorescence quenching assay was developed for detection of Bacillus subtilis Sfp-PPTase enzymatic activity in a miniaturized high-throughput format. The consensus ybbr acceptor peptide […] was N-terminally labeled with Black Hole Quencher-2 (BHQ-2) and used in combination with rhodamine-labeled coenzyme A as a co-substrate.
Inhibition of Sfp-PPTase was detected by recording the fluorescence intensity change over a 30-minute reaction period at a 525 nm excitation and 598 nm emission. Reagents were supplied by Michael Burkart and Timothy Foley, University of California at San Diego.
This BioAssay deposition is for validation of the developed Sfp-PPtase assay.
Assay Buffer: 50 mM Hepes-Na pH 7.6, 10 mM MgCl2, 0.01% Nonidet P-40, and 0.01% BSA.
3 uL of Sfp-PPTase enzyme (final concentration 15 nM) and 1 uL of substrate mixture (final concentration for rhodamine-CoA and BHQ-2-YbbR 5 uM and 12.5 uM, respectively) dispensed in columns 1, 2, 5 - 48. Columns 1 and 2 used to generate neutral control (uninhibited reaction)
Three uL of reagents, consisting of buffer (in columns 3 and 4 as negative control) and Sfp-PPTase (in columns 1, 2, 5 - 48) were dispensed into 1,536-well Greiner black solid bottom plate. Compounds (23 nL) were transferred via Kalypsys pintool equipped with 1,536-pin array. The plate was incubated for 15 min at room temperature, followed by the addition of 1 uL substrate to start the reaction. The plate was then centrifuged at 1000 rpm for 15 seconds, and the fluorescence intensity recorded on a ViewLux High-throughput CCD imager (Perkin-Elmer) using standard BODIPY optics (525 nm excitation and 598 nm emission). The plate was then incubated for 30 minutes, and a second read on the ViewLux was performed. The fluorescence intensity difference over the 30-minute period was used to calculate the respective reaction rate for each well.
Background: In qHTS, concentration-response curves come from the screen itself.
With `CN(CCO)c1ccc(/C=N/Nc2nncc3ccccc23)cc1`, the largest response in the series, negative = inhibition was 6.72% (inactive).

Take `CC(=O)c1ccc(-c2ccc(Cn3c(C)nc4cc(N)c(C)nc43)cc2)cc1`: the largest response in the series, negative = inhibition is 5.24% (inactive).

In the case of `O=C(CCN1c2ccccc2Sc2ccccc21)Nc1ccccc1`, the largest response in the series, negative = inhibition was -1.89% (inactive).

For `COc1ccc(-c2nnc3ccc(SCc4ccccc4)nn23)cc1`, the largest response in the series, negative = inhibition is -4.23% (inactive).

Consider `O=C(CN1CCN(S(=O)(=O)c2cc(Cl)ccc2Cl)CC1)c1ccc(O)c(O)c1`, for which the Potency was 50.1 µM (active).

For the compound `Cc1cc(C)c2c(=O)[nH]c(SCC(=O)Nc3ccc(Br)cc3)nc2n1`, the largest response in the series, negative = inhibition is 1.73% (inactive).

Turning to `Cc1ccc(OC(=O)c2c(C)nn(-c3ccccc3)c2C)cc1`, the largest response in the series, negative = inhibition was -5.58% (inactive).

Regarding `COc1ccccc1NC(=O)CSc1nnc(C)n1CC1CCCO1` (centres undefined), the largest response in the series, negative = inhibition is 14.7% (inactive).

On to `Cc1ccc(N(Cc2ccccc2O)C(=O)c2ccccc2F)cc1`, for which the largest response in the series, negative = inhibition was 8.31% (inactive).

In the case of `O=C(Nc1ccccc1)/C(=C\c1ccco1)NC(=O)c1ccco1`, the Potency is 44.7 µM (active).

In the case of `O=C(Nc1ccc(C(=O)N2CCCCC2)cc1)c1cccc([N+](=O)[O-])c1`, the largest response in the series, negative = inhibition was 17.2% (inactive).

Consider `Clc1ccccc1CSc1nnc(-c2ccco2)c(-c2ccco2)n1`, for which the Potency was 20 µM (active).

As to `Cc1cc(=O)[nH]c(N/N=C/c2ccc3c(c2)OCCO3)n1`, the Potency was 56.2 µM (active).

For `O=C(c1ccccc1)N1CCN(c2ccc([N+](=O)[O-])c(NCc3ccco3)c2)CC1`, the largest response in the series, negative = inhibition was 10.8% (inactive).

As for `C/C(=N\Nc1nc2ccccc2[nH]1)c1cccs1`, the largest response in the series, negative = inhibition is -4.19% (inactive).

On to `Cc1ccc(/C=C/C(=O)Nc2ccc([N+](=O)[O-])c(NC(=O)/C=C/c3ccc(C)o3)c2)o1`, for which the Potency is 17.8 µM (active).

Consider `O=C(NCc1ccco1)c1ccc([N+](=O)[O-])cc1Cl`, for which the largest response in the series, negative = inhibition is 22.8% (inactive).

Consider `CC(C)N(C(=O)Cn1cc(S(=O)(=O)CC(=O)N2CCOCC2)c2ccccc21)C(C)C`, for which the largest response in the series, negative = inhibition was 4.5% (inactive).

Turning to `CCOC(=O)c1sc(NC(=O)CSc2ncccn2)c(C#N)c1C`, the largest response in the series, negative = inhibition was 15.3% (inactive).

As to `O=C(Nc1cccc(F)c1)NC1CCCCCCC1`, the largest response in the series, negative = inhibition is 8.11% (inactive).

As to `C[C@H](NC(=O)OC(C)(C)C)c1nnc(SCC(=O)Nc2ccc(Br)cc2)o1`, the largest response in the series, negative = inhibition was 20% (inactive).

In the case of `COC(OC)c1ccnc(SCc2ccccc2Cl)n1`, the largest response in the series, negative = inhibition is -3.61% (inactive).

`CN(CCNC(=O)c1cc2c(-c3ccccc3F)nn(C)c2s1)C1CCCCC1`: the largest response in the series, negative = inhibition was 5.98% (inactive).

Turning to `Oc1c(Cl)cc(Cl)cc1/C=N/c1ncn[nH]1`, the largest response in the series, negative = inhibition was -2.74% (inactive).

For `CC(=O)CCC(=O)c1ccc2ccccc2c1`, the largest response in the series, negative = inhibition was 7.52% (inactive).

As for `C/C(=C\c1ccccc1)C1NC(=O)c2c(sc3c2CCCC3)N1` (centres undefined), the largest response in the series, negative = inhibition is -9.45% (inactive).

With `O=[N+]([O-])c1cccc(S(=O)(=O)NCc2ccccn2)c1`, the largest response in the series, negative = inhibition is 1.73% (inactive).

As to `COc1ccc(CNC(=O)c2ccc3oc(C(C)C)nc3c2)cc1`, the largest response in the series, negative = inhibition was 2.49% (inactive).

For the compound `C[N+](C)(C)CCNC(=O)c1cc[n+](Cc2ccccc2)c(/C=N/O)c1`, the largest response in the series, negative = inhibition was 3.04% (inactive).

Regarding `COc1ccc(C(=O)O/N=C(\N)c2ccccn2)cc1[N+](=O)[O-]`, the largest response in the series, negative = inhibition was 9.71% (inactive).

As to `O=C(COC(=O)c1cccs1)NCc1cccs1`, the largest response in the series, negative = inhibition was 10.5% (inactive).

`CCC(c1nnnn1Cc1ccco1)N(Cc1cc2cc(OC)ccc2[nH]c1=O)C1CCCCC1` (centres undefined): the Potency is 3.55 µM (active).

For the compound `CCN(CC)S(=O)(=O)c1cc([N+](=O)[O-])ccc1N=Nc1c(O)n(C)c2ccccc12`, the largest response in the series, negative = inhibition is 22.9% (inactive).

Take `COc1cccc(C2/C(=C(/O)c3ccc(F)cc3)C(=O)C(=O)N2CCN(C)C)c1` (centres undefined): the largest response in the series, negative = inhibition was -8.12% (inactive).

With `CNC(=O)C(=O)N/N=C/c1ccccn1`, the Potency was 79.4 µM (active).

For the compound `COC(=O)[C@@]1(Cc2ccc(F)cc2)[C@H]2c3cc(C(=O)N4CCCC4)n(Cc4ccc(OC(F)(F)F)cc4)c3C[C@H]2CN1C(=O)c1ccccc1`, the largest response in the series, negative = inhibition is 24.5% (inactive).

Regarding `C[C@]12CC[C@@H]3C(=CCc4cc(O)ccc43)[C@@H]1CCC2=O`, the largest response in the series, negative = inhibition was -11.9% (inactive).

Regarding `CCOC(=O)C1=C(CN2CCc3ccccc32)NC(=O)NC1c1ccc(Cl)cc1` (centres undefined), the largest response in the series, negative = inhibition was -11.6% (inactive).

As for `O=[N+]([O-])c1cc(Cl)cc(/C=N/NC(=S)Nc2cc(S(=O)(=O)N3CCOCC3)ccc2Cl)c1O`, the Potency was 56.2 µM (active).

With `O=C(CSc1ncccn1)NCCc1ccccc1`, the largest response in the series, negative = inhibition is 18.5% (inactive).

`CCCN(CCc1ccccc1)C1CCc2c(O)cccc2C1` (centres undefined): the largest response in the series, negative = inhibition was 21.2% (inactive).

In the case of `CCCn1c(C2CCCN2c2nc(-c3ccc(C)cc3)cs2)nc2cc(Cl)c(N3CCCCC3)cc21` (centres undefined), the largest response in the series, negative = inhibition is -23.2% (inactive).

On to `c1ccc2c(C[n+]3csc4ccccc43)cccc2c1`, for which the Potency is 44.7 µM (active).

In the case of `COc1ccc(OC)c(CCNC(=O)c2nn(C)c3c2CS(=O)(=O)c2ccccc2-3)c1`, the largest response in the series, negative = inhibition was 15.7% (inactive).

`O=S(=O)(Nc1ccc2nc(-c3ccco3)[nH]c2c1)c1ccccc1`: the Potency is 28.2 µM (active).

Take `COc1ccccc1Oc1nc(-c2cccnc2)nc2ccccc12`: the largest response in the series, negative = inhibition is -13.5% (inactive).

Consider `CCOC(=O)C1CCN(C(=O)C2CCCN(S(=O)(=O)c3ccc(OC)c(Cl)c3)C2)CC1` (centres undefined), for which the largest response in the series, negative = inhibition was 3.96% (inactive).

As to `CCn1c(SCC(=O)Nc2ccc(Br)cc2)nc2sc3c(c2c1=O)CCN(C)C3`, the largest response in the series, negative = inhibition is 2.9% (inactive).

In the case of `CSc1nnc2ccc(-c3ccc(C)cc3)nn12`, the largest response in the series, negative = inhibition was 4.27% (inactive).

On to `CCOc1cc(-c2noc(CCCC(=O)NC3CCCCC3)n2)ccc1OC`, for which the largest response in the series, negative = inhibition is 13% (inactive).

For `CCN(CC(=O)NCCCN1CCOCC1)S(=O)(=O)c1cc(Cl)ccc1Cl`, the largest response in the series, negative = inhibition is 9.56% (inactive).

`O=C(COC(=O)c1cccs1)Nc1ccccc1Cl`: the largest response in the series, negative = inhibition is 3.72% (inactive).

In the case of `CCc1nccn1CCC(=O)N1CCCC(N2CCN(c3ccccc3F)CC2)C1` (centres undefined), the largest response in the series, negative = inhibition is 1.37% (inactive).

Turning to `COCOc1cc(OC)ccc1C(=O)/C=C/c1ccc([N+](=O)[O-])cc1`, the largest response in the series, negative = inhibition was 0.0276% (inactive).

For `COCCNC(=O)c1ccc(Cn2c(SCC(=O)NCC3CCCO3)nc3ccc(Br)cc3c2=O)cc1` (centres undefined), the largest response in the series, negative = inhibition is -12.8% (inactive).

`COc1ccc(N=Nc2c(-c3ccc(OC)cc3)[nH]oc2=O)cc1`: the largest response in the series, negative = inhibition is 24.2% (inactive).

As for `CC(C)(COC(=O)Nc1ccccc1)COC(=O)Nc1ccccc1`, the largest response in the series, negative = inhibition was 5.47% (inactive).

`CCOC(=O)c1csc(CCNC(=O)c2oc3c(Cl)cc(C)cc3c2C)n1`: the largest response in the series, negative = inhibition was -19.2% (inactive).

For the compound `CCC(C)(C)NC(=O)C1c2ccccc2Oc2ccccc21`, the largest response in the series, negative = inhibition was 14.9% (inactive).
